Laboratory results taken from PubChem BioAssay (NCATS).
Inconclusive results are not listed. The source made the active and inactive calls. Unless noted, the call rests on the fitted dose curve; in most records, active means well fitted curve in the direction sought with a large enough effect; inconclusive means small, poorly fitted or top-dose-only effect, or another doubt; inactive means no such curve, though single readings can be large; an effect the other way counts as inactive or inconclusive.

Legend:
[1] = molecular target: ATP-dependent 6-phosphofructokinase (Trypanosoma brucei brucei) (UniProt O15648); assay: qHTS Assay to Find Inhibitors of T. brucei phosphofructokinase: hit validation (AID 492961); further: series mostly up to about 51 µM; on the % scale 0 is the no-effect control and ±100 the full control effect
Chain of ATP-dependent 6-phosphofructokinase (Trypanosoma brucei brucei) (O15648 whole entry, looked up): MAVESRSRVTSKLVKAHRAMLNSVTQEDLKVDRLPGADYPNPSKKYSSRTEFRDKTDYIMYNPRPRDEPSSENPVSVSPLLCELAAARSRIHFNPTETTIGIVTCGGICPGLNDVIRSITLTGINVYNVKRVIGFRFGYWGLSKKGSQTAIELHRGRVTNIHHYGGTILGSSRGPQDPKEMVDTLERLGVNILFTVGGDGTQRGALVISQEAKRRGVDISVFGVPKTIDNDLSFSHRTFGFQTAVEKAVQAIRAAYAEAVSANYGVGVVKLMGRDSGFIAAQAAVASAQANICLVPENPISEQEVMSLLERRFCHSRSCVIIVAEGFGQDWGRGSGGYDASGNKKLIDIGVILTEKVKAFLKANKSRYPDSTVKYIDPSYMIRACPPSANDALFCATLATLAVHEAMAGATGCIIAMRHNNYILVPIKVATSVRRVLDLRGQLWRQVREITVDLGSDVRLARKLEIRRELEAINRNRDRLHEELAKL
Procedure, shortened: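 Luminescence from ADP-Glo reports ADP generated as T. brucei PFK (1.25 nM) phosphorylates 0.5 mM fructose-6-phosphate using 0.1 mM ATP. Reactions ran 45 min at room temperature, pH 8.0.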

[2] = Validation screen for small molecules that induce genotoxicity in human embryonic kidney (HEK293T) cells expressing luciferase-tagged ELG1 (AID 493106); further: potency means the concentration at half of the fitted maximal effect
Procedure, shortened: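 HEK293T cells expressing luciferase-tagged ELG1 were exposed to compound or DMSO vehicle for 16 hr at 37 °C, 5% CO2. Genotoxic stress raises ELG1 levels, so increased luciferase signal after ONE-Glo addition and 30 min at room temperature marks hits.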

[3] = molecular target: ATPase family AAA domain-containing protein 5 (Homo sapiens) (UniProt Q96QE3); assay: Validation screen for small molecules that inhibit ELG1-dependent DNA repair in human embryonic kidney (HEK293T) cells expressing luciferase-tagged ELG1 (AID 493107); further: nearly all actives have a fitted effect of over 70% in size; further: potency means the concentration at half of the fitted maximal effect
Chain of ATPase family AAA domain-containing protein 5 (Homo sapiens) (Q96QE3 whole entry, looked up, the tested form may be a part): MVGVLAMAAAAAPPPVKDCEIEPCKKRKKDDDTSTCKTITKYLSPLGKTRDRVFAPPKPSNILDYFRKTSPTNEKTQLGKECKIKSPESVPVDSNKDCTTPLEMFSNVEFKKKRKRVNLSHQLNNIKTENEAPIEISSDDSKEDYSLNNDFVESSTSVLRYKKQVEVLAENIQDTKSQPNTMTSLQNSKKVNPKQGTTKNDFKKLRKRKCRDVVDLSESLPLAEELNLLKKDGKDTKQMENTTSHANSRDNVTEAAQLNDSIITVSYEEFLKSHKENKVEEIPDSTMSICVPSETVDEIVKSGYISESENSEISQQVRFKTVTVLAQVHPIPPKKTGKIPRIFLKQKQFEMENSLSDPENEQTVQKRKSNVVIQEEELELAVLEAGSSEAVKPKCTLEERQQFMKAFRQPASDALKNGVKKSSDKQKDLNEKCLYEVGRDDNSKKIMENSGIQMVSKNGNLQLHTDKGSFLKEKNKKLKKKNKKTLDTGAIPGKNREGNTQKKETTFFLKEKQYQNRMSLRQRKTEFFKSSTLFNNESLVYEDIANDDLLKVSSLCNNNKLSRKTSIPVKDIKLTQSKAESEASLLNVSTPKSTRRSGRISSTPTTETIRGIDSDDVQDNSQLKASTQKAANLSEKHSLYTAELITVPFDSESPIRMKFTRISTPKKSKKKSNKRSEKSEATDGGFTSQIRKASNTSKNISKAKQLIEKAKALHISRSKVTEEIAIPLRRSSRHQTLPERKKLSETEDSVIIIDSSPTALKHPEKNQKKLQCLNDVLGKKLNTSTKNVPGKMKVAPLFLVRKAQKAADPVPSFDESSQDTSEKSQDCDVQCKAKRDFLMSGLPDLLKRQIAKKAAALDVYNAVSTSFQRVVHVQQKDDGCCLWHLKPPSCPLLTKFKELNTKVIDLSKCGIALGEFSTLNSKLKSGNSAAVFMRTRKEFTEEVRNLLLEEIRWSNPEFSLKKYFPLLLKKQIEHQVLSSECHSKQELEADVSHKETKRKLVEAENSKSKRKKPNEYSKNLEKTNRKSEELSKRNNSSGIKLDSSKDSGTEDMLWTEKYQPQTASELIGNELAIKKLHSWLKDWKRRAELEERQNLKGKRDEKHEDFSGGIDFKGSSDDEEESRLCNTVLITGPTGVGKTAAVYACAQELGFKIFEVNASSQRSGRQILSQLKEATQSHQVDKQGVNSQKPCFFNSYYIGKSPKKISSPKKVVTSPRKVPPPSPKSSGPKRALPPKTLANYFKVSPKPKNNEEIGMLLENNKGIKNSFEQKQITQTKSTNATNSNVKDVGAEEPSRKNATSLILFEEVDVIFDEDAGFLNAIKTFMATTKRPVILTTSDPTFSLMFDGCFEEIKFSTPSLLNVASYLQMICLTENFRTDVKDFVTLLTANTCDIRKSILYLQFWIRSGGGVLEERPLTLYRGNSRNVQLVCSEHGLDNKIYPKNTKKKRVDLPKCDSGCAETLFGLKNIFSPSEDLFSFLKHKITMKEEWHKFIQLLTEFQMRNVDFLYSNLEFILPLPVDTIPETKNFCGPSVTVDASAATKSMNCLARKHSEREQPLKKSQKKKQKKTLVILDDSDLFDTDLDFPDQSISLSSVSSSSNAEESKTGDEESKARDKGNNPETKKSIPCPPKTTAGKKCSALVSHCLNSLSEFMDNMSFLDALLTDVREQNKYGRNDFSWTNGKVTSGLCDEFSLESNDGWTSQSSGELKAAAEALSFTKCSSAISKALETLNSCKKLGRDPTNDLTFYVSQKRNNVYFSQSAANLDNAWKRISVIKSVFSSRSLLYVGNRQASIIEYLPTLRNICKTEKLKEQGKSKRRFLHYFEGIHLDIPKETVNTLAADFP
Procedure, shortened: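 HEK293T cells expressing luciferase-tagged ELG1 were co-treated with 5-fluorouridine and compound or DMSO for 16 hr at 37 °C, 5% CO2. Luciferase activity was then read with ONE-Glo after 30 min at room temperature; suppressed signal indicates blocked ELG1 function.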

[4] = molecular target: Thyrotropin-releasing hormone receptor (Homo sapiens) (UniProt P34981); assay: qHTS for Small Molecule Agonists and Allosteric Enhancers of Human TRH Receptor: Validation Screen for Agonists (AID 493127;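 active means calcium activation more than 3 SD above the typical response in the agonist read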;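 further: intracellular calcium rise by fluo-8 fluorescence before TRH EC20 addition; 0% is about no effect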); details: TRH receptor agonist cell assay; at 2 µM; stronger effect = higher value
Chain of Thyrotropin-releasing hormone receptor (Homo sapiens) (P34981 whole entry, looked up): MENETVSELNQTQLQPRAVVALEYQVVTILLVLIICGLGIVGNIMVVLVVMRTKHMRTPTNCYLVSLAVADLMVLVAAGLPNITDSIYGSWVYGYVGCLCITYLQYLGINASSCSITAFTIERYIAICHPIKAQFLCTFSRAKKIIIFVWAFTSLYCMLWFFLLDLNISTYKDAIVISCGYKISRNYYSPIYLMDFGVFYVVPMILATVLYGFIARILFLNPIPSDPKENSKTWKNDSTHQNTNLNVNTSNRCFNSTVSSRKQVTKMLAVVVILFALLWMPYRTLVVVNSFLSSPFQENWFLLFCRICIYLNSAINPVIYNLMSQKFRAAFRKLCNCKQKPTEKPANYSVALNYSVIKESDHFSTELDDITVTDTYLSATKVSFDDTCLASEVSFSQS
Procedure, shortened: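 TRHR-expressing cells were plated overnight in serum-containing medium, then loaded with fluo-8 calcium dye at room temperature for 30 min–1.5 h. After a 10 s baseline, compound was pin-transferred and calcium fluorescence (ex 480/em 530) read kinetically for agonist response.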

[5] = Nrf2 qHTS screen for inhibitors: Validation (AID 493153; active means well fitted inhibition curve with a large enough effect in the main read-out, with a control signal flat, not every such curve was filed as active; further: potency means the concentration at half of the fitted maximal effect); details: Potency: luciferase luminescence; viability change: measured here: cytotoxicity max response
Procedure, shortened: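 A549 cells carrying an ARE-driven firefly luciferase reporter, in 5% FBS OPTI-MEM, were treated with compounds in concentration-response for 18-24 h at 37°C. Viability was read by CellTiter-Fluor fluorescence, then Nrf2 activity by luciferase luminescence.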

[6] = qHTS for Inhibitors of Cell Surface uPA Generation: Validation Assay (AID 493164);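 further: RAW 264.7 macrophage cells exposed to compound for 18 h; 0% is about no effect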
Procedure, shortened: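 RAW 264.7, 4000 cells/well, o/n plating; cpd 7-pt 1:5 dilution 2.45 nM–38.3 uM final; 18 h, 37 C/5% CO2; ATP-Lite, 5 s luminescence exposure.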

[7] = molecular target: Galactokinase (Homo sapiens) (UniProt P51570); assay: qHTS Validation Assay for Inhibitors of Human Galactokinase (GALK) (AID 493189); further: 0% is about no effect
Chain of Galactokinase (Homo sapiens) (P51570 whole entry, looked up): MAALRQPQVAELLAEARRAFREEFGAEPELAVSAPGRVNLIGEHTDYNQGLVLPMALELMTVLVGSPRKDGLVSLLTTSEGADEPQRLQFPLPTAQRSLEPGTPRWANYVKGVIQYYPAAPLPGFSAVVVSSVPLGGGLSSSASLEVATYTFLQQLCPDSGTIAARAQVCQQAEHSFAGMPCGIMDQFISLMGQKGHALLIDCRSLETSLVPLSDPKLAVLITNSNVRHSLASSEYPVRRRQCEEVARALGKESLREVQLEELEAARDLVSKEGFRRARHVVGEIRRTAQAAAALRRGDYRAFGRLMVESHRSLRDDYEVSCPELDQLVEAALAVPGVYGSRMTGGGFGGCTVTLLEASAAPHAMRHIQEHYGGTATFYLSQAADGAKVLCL
Procedure, shortened: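 GALK (5 nM) with 35 uM ATP and 100 uM galactose in HEPES pH8.0, MgCl2, NaCl, DTT, BSA; 1 h at room temperature. Residual ATP read by Kinase-Glo Plus luminescence after 10 min.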

[8] = molecular target: Peptidyl-prolyl cis-trans isomerase NIMA-interacting 1 (Homo sapiens) (UniProt Q13526); assay: qHTS Validation Assay to Find Inhibitors of Pin1 (AID 504536; active means well fitted inhibition curve with a large enough effect in the polarisation, with a control signal flat, not every such curve was filed as active; the % refers to the polarisation;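 further: 0% = full Pin1 enzyme wells and -100% = no-enzyme wells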)
Chain of Peptidyl-prolyl cis-trans isomerase NIMA-interacting 1 (Homo sapiens) (Q13526 whole entry, looked up): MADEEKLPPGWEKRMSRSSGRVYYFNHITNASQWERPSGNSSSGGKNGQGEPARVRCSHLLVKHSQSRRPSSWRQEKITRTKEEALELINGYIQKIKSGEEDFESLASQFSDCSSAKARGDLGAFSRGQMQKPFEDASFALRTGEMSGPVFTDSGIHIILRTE
Procedure, shortened: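 Fluorescence polarization competition: compounds (titration) displace HiFluor-488-labeled Pin1-1b peptide from Pin1 (0.3 uM final) in pH 7.5 HEPES buffer with DTT, 10 min at room temperature; %Activity normalized to no-enzyme wells, curves fitted.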

[9] = molecular target: Phosphoglycerate kinase, glycosomal (Trypanosoma brucei brucei) (UniProt P07378); assay: qHTS Validation Assay to Find Inhibitors of Phosphoglycerate Kinase (AID 504547);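 further: control wells lack PGK and mark full inhibition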
Chain of Phosphoglycerate kinase, glycosomal (Trypanosoma brucei brucei) (P07378 whole entry, looked up): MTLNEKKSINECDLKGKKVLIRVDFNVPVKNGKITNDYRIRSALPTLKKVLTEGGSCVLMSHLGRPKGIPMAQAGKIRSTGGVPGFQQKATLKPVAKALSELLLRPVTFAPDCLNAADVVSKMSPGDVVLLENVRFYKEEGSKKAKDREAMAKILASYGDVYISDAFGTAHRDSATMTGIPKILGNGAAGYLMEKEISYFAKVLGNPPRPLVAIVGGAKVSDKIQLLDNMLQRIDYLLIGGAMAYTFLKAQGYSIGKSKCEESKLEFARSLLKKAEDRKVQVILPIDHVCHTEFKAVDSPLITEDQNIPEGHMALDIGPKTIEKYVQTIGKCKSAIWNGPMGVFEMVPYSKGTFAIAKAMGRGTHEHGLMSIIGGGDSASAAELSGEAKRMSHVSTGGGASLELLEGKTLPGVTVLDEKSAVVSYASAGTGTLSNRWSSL
Procedure, shortened: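 PGK activity was coupled to GAPDH (100nM final), which generates the unstable substrate 1,3-bisphosphoglycerate in-well. Reactions ran 60 minutes at room temperature in 100mM TEA pH 7.6, 5mM MgCl2, 0.01% Tween-20, then Kinase-Glo Plus luminescence was read.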

[10] = Validation screen for small molecules that induce DNA re-replication in SW480 colon adenocarcinoma cells (AID 504364); further: potency means the concentration at half of the fitted maximal effect
Procedure, shortened: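 SW480 cells seeded at 250 per well were exposed to compound or DMSO for 48 hr at 37 C, 5% CO2, then stained with Hoechst for 40 min. DNA content per nucleus was imaged (405 nm ex, 500-530 nm em).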

COc1nc(C)nc(Cl)c1NC1=NCCN1
4.38%: viability change [5]
inactive: Potency [1] | Potency [2] | Potency [3] | activation [4] 0.688% | Potency [5] | outcome [6] | Potency [7] | Potency [8] | Potency [9]

NCCCCCC(=O)O
inactive: Potency [1] | Potency [2] | activation [4] 0.0625% | Potency [5] | outcome [6] | Potency [7] | Potency [10] | Potency [9]
0%: viability change [5]

CC[N+](CC)(CC)CCOc1cccc(OCC[N+](CC)(CC)CC)c1OCC[N+](CC)(CC)CC
5.55%: viability change [5]
inactive: Potency [1] | Potency [2] | Potency [3] | Potency [5] | outcome [6] | Potency [7] | Potency [8] | Potency [9]

CN(CCOc1ccc(NS(C)(=O)=O)cc1)CCc1ccc(NS(C)(=O)=O)cc1
inactive: Potency [1]

CC#C[C@]1(O)CC[C@H]2[C@@H]3CCC4=CC(=O)CCC4=C3[C@@H](c3ccc(N(C)C)cc3)C[C@@]21C
active: Potency [5] 23100 nM
inactive: Potency [1] | Potency [2] | outcome [6] | Potency [8] | Potency [9]
-7.52%: viability change [5]

CN1CCC(=C2c3ccccc3CC(=O)c3sccc32)CC1
-3.17%: viability change [5]
inactive: Potency [2] | Potency [3] | Potency [5] | outcome [6] | Potency [7] | Potency [10] | Potency [8] | Potency [9]

CC(C)NCC(O)COc1ccc(CCOCC2CC2)cc1 (stereo unspecified)
inactive: Potency [2] | Potency [3] | Potency [5] | outcome [6] | Potency [7] | Potency [10] | Potency [8] | Potency [9]
-1.98%: viability change [5]

CC(CCc1ccc(O)cc1)NCCc1ccc(O)c(O)c1 (stereo unspecified)
2.92%: viability change [5]
inactive: Potency [2] | Potency [3] | activation [4] 1.06% | Potency [5] | outcome [6] | Potency [7] | Potency [8] | Potency [9]

CN1CCC(=C2c3ccccc3C=Cc3ccccc32)CC1
17%: viability change [5]
inactive: Potency [2] | Potency [3] | Potency [5] | outcome [6] | Potency [7] | Potency [10] | Potency [8] | Potency [9]

NC(=O)NO
-1.36%: viability change [5]
inactive: Potency [2] | Potency [3] | activation [4] 1.12% | Potency [5] | outcome [6] | Potency [7] | Potency [10] | Potency [8] | Potency [9]

NCCS(=O)(=O)O
inactive: Potency [2] | Potency [3] | activation [4] 1.12% | Potency [5] | outcome [6] | Potency [7] | Potency [8] | Potency [9]
-6.75%: viability change [5]

CCOC(=O)C(C)(C)Oc1ccc(Cl)cc1
-5.48%: viability change [5]
inactive: Potency [2] | Potency [3] | activation [4] -8.94% | Potency [5] | outcome [6] | Potency [7] | Potency [10] | Potency [8] | Potency [9]

CCOC(=O)c1ncn2c1CN(C)C(=O)c1cc(F)ccc1-2
2.56%: viability change [5]
inactive: Potency [2] | Potency [3] | Potency [5] | outcome [6] | Potency [7] | Potency [10] | Potency [8] | Potency [9]

O=C(C1CCCCC1)N1CC(=O)N2CCc3ccccc3C2C1 (stereo unspecified)
inactive: Potency [2] | Potency [3] | activation [4] 0.312% | outcome [6] | Potency [7] | Potency [8] | Potency [9]

CCC1(C)CC(=O)NC1=O (stereo unspecified)
4.35%: viability change [5]
inactive: Potency [2] | Potency [3] | activation [4] 1.44% | Potency [5] | outcome [6] | Potency [7] | Potency [8] | Potency [9]

Cc1cc(C(C)(C)C)c(O)c(C)c1CC1=NCCN1
inactive: Potency [2] | Potency [3] | activation [4] 1.19% | Potency [5] | outcome [6] | Potency [7] | Potency [10] | Potency [8] | Potency [9]
1.24%: viability change [5]

Clc1ccc(C(c2ccccc2Cl)C(Cl)Cl)cc1 (stereo unspecified)
inactive: Potency [2] | Potency [3] | activation [4] 1.38% | outcome [6] | Potency [7] | Potency [10] | Potency [8] | Potency [9]

OCCN(CCO)c1nc(N2CCCCC2)c2nc(N(CCO)CCO)nc(N3CCCCC3)c2n1
active: Potency [3] 231 nM
inactive: Potency [2] | activation [4] 25.4% | outcome [6] | Potency [7] | Potency [10] | Potency [9]

COc1ccc(C2CNC(=O)C2)cc1OC1CCCC1 (stereo unspecified)
inactive: Potency [2] | Potency [3] | activation [4] 0.812% | Potency [5] | outcome [6] | Potency [7] | Potency [10] | Potency [8] | Potency [9]
3.91%: viability change [5]

COC(=O)Nc1nc2ccc(C(=O)c3cccs3)cc2[nH]1
inactive: Potency [3] | Potency [5] | outcome [6] | Potency [7] | Potency [8] | Potency [9]
active: Potency [2] 2310 nM | Potency [10] 116 nM
-18.1%: viability change [5]

CC(C)Cc1ccc(C(C)C(=O)O)cc1 (stereo unspecified)
7.62%: viability change [5]
inactive: Potency [2] | Potency [3] | activation [4] 0.375% | Potency [5] | outcome [6] | Potency [8] | Potency [9]

COc1cc2nc(N3CCN(C(=O)C4COc5ccccc5O4)CC3)nc(N)c2cc1OC (stereo unspecified)
-11.8%: viability change [5]
inactive: Potency [2] | Potency [5] | outcome [6] | Potency [7] | Potency [8] | Potency [9]
active: Potency [3] 23100 nM
